# Active and inactive are the calls of the source.
# How the values were obtained:
# Albumin (Bos taurus) = Albumin (Bos taurus) (UniProt P02769); assay: compounds binding labelled BSA control protein – biochemical, small-molecule microarray, Alexa647 label, 635/667 nm fluorescence, artefact control for SMM control protein annotation, profiling panel (AID 1118); details: BSA-A647 binding, fluorescence 635 nm, higher = more signal;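 also: score merges 667 nm emission intensity and signal-to-noise per printed compound spot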
# [1] = probe aXIP binding to arrayed compounds – biochemical, NeuroSMM set, 635/667 nm fluorescence, primary screen (AID 1119); details: small-molecule microarray, higher = more signal, called active from +8 up or from −8 down;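 also: probe is the protein aXip251-270 applied at 1 µg/mL to compound-printed slides; binding of probe to printed compounds measured as 667 nm fluorescence plus signal to noise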
# [2] = probe aNOTCH3 binding on compound microarray – biochemical, small-molecule microarray, 635/667 nm fluorescence, primary screen (AID 1120); details: higher = more signal;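 also: probe is a biotin-tagged antibody raised against NOTCH3 rather than NOTCH3 protein; score merges spot fluorescence near 667 nm with spot signal to noise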
# [3] = probe aNOTCH2 binding on compound microarray – biochemical, small-molecule microarray, 635/667 nm fluorescence, primary screen (AID 1121); details: higher = more signal;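 also: score merges feature fluorescence read at 667 nm with its signal to noise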
# [4] = target: Carbonic anhydrase 2 (Homo sapiens) (UniProt P00918); assay: compounds binding carbonic anhydrase 2 – biochemical, small-molecule microarray, Alexa647-labelled CAII, profiling panel (AID 1122); details: CAII-A647 binding fluorescence, higher = more signal
# [5] = COS7 lysate on small-molecule microarray, probe aHis, 635 nm (AID 1123); details: COS7 cell lysate, fluorescence, higher = more signal;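 also: z-score combines 667nm fluorescence intensity with signal-to-noise per printed compound spot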
# [6] = probe aLAP1 signal on lysate-treated microarray – cell lysate, small-molecule microarray, COS7 lysate, primary screen (AID 1124); details: probe aLAP1, fluorescence, higher = more signal;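 also: lysate comes from COS7 cells expressing LAP1 and is applied at 0.3 µg/mL; score merges spot fluorescence near 667 nm with signal-to-noise over triplicate slides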
# Sam68 (KHDRBS1) = assay: compounds binding KHDRBS1 protein – biochemical, small-molecule microarray, 635 nm fluorescence, primary screen (AID 1125); details: higher = more signal;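 also: score merges 667 nm channel intensity with signal to noise over triplicate slides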
# [7] = tested on: Chordin-like protein 2 (CHRDL2); assay: compounds binding chordin-like 2 – biochemical, small-molecule microarray, 635 nm fluorescence, primary screen (AID 1126); details: fluorescence 635 nm, higher = more signal;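 also: printed compound slides probed with Chrdl2 protein at 4 µg/mL for 1 h at 4 C; score merges 667 nm emission intensity with signal to noise over three replicate slides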
# [8] = target: Concanavalin-A (Canavalia ensiformis) (UniProt P02866); assay: compounds binding concanavalin A lectin – biochemical, small-molecule microarray, Alexa647 label, 635 nm, artefact control for SMM control protein annotation, primary screen (AID 1127); details: ConA-A647 binding fluorescence, higher = more signal;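 also: z combines 667 nm emission intensity with signal-to-noise across three replicate slides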
# [9] = compounds binding Alexa647 anti-His antibody – biochemical, small-molecule microarray, 635 nm fluorescence, artefact control for SMM control protein annotation, primary screen (AID 1128); details: higher = more signal;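 also: score merges feature fluorescence with signal-to-noise for each printed compound spot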
# [10] = tested on: Human papillomavirus type 1a E7 protein (residues 1-88); assay: HPV1a E7 small-molecule binders, primary screen, biochemical, small-molecule microarray, residues 1-88, 635 nm (AID 1129); details: small-molecule microarray binding, fluorescence 635 nm; higher = more signal
# [11] = target: Focal adhesion kinase 1 (Homo sapiens) (UniProt Q05397); assay: PTK2 protein binding on printed compound slides – biochemical, small-molecule microarray, 635/667 nm fluorescence, BSA, DTT, primary screen (AID 1130); details: 635 nm fluorescence, higher = more signal;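 also: composite of spot emission at 667 nm and signal to noise over triplicate slides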
# [12] = tested on: Fibrinogen (Alexa647-labelled); assay: Alexa647-fibrinogen binding to printed small molecules – biochemical, small-molecule microarray, 635/667 nm fluorescence, artefact control for SMM control-protein annotation, profiling panel (AID 1131); details: fibrinogen-A647 binding fluorescence, higher = more signal;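 also: z-score merges 667 nm fluorescence with per-spot signal-to-noise over triplicate slides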
# [13] = target: Follistatin (Homo sapiens) (UniProt P19883); assay: FST protein binding to printed compounds – biochemical, small-molecule microarray, 635/667 nm fluorescence, primary screen (AID 1132); details: 635 nm fluorescence, higher = more signal
# [14] = target: Fibroblast growth factor 2 (Homo sapiens) (UniProt P09038); assay: basic fibroblast growth factor binding to printed compounds – biochemical, small-molecule microarray, 635/667 nm fluorescence, primary screen (AID 1133); details: FGF2, fluorescence 635/667, higher = more signal
# [15] = JC-1 mitochondrial potential readout, lung cancer cells – cell-based, A549, JC-1 fluorescence, basal, 24 h, 100 nL, profiling panel (AID 1138); details: higher = more signal;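 also: A549 lung adenocarcinoma cells under basal conditions with no added stimulus; test concentration not given here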
# Lefty1 = Lefty1 protein binding to printed compounds – biochemical, small-molecule microarray, 635/667 nm fluorescence, primary screen (AID 1139); details: fluorescence 635/667, higher = more signal
# [16] = tested on: wheat germ agglutinin (Triticum aestivum), Alexa647-labelled; assay: Alexa647-WGA lectin binding to printed small molecules – biochemical, small-molecule microarray, 635/667 nm fluorescence, artefact control for SMM control-protein annotation, profiling panel (AID 1140); details: WGA-A647 binding, 635 nm fluorescence, higher = more signal;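 also: score merges 667 nm feature emission with signal to noise over triplicate slides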
# [17] = target: Luciferin 4-monooxygenase (Photinus pyralis) (UniProt P08659); assay: inhibition of purified Photinus pyralis luciferase – biochemical, luminescence, purified enzyme, 2006 set, primary screen (AID 1141); details: purified firefly luciferase, SteadyGlo luminescence, 30 min; higher = more signal, called active from +8 up or from −8 down;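 also: cell-free assay with purified firefly luciferase at 100 ng per well in PBS; test concentration not given here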
# Luciferin 4-monooxygenase (Photinus pyralis), sequence (P08659 whole entry, looked up): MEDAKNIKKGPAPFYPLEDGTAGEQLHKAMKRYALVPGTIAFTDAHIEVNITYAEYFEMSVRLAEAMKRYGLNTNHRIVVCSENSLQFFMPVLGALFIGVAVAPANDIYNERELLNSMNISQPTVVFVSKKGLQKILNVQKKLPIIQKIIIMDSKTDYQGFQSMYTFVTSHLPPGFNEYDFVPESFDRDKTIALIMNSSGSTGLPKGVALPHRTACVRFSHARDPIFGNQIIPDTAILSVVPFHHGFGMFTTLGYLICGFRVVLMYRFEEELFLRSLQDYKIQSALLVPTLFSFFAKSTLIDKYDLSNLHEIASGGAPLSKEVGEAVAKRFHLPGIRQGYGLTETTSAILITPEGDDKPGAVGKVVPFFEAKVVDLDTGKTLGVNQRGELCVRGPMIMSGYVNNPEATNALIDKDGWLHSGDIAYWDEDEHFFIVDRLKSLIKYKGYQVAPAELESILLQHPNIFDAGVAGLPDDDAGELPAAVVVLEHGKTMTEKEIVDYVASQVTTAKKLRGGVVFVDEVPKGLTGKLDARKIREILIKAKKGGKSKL
# Albumin (Bos taurus), sequence (P02769 whole entry, looked up): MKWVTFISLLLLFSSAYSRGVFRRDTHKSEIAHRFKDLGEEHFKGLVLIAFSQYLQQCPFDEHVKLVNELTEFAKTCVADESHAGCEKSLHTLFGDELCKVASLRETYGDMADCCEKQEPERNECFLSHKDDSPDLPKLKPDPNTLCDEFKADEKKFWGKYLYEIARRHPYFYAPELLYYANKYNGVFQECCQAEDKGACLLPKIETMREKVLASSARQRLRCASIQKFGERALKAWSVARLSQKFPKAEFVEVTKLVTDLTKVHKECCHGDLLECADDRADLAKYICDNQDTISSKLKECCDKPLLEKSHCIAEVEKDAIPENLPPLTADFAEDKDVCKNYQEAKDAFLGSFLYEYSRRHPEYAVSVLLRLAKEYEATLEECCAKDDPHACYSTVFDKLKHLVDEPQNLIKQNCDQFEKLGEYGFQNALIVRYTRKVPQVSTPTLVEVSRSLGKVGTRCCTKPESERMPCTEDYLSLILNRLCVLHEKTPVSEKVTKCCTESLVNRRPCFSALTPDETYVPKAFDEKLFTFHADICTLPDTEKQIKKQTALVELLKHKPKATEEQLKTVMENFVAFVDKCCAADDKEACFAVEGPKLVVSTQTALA
# Follistatin (Homo sapiens), sequence (P19883 whole entry, looked up): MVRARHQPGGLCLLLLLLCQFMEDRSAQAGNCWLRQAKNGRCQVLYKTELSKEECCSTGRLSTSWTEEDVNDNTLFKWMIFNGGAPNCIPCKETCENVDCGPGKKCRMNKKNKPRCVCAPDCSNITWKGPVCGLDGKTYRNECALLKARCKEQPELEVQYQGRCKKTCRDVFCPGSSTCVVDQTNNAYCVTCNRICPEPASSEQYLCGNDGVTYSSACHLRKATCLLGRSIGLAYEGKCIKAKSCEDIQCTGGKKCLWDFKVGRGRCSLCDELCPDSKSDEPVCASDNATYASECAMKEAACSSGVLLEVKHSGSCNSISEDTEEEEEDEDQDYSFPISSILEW
# Focal adhesion kinase 1 (Homo sapiens), sequence (Q05397 whole entry, looked up): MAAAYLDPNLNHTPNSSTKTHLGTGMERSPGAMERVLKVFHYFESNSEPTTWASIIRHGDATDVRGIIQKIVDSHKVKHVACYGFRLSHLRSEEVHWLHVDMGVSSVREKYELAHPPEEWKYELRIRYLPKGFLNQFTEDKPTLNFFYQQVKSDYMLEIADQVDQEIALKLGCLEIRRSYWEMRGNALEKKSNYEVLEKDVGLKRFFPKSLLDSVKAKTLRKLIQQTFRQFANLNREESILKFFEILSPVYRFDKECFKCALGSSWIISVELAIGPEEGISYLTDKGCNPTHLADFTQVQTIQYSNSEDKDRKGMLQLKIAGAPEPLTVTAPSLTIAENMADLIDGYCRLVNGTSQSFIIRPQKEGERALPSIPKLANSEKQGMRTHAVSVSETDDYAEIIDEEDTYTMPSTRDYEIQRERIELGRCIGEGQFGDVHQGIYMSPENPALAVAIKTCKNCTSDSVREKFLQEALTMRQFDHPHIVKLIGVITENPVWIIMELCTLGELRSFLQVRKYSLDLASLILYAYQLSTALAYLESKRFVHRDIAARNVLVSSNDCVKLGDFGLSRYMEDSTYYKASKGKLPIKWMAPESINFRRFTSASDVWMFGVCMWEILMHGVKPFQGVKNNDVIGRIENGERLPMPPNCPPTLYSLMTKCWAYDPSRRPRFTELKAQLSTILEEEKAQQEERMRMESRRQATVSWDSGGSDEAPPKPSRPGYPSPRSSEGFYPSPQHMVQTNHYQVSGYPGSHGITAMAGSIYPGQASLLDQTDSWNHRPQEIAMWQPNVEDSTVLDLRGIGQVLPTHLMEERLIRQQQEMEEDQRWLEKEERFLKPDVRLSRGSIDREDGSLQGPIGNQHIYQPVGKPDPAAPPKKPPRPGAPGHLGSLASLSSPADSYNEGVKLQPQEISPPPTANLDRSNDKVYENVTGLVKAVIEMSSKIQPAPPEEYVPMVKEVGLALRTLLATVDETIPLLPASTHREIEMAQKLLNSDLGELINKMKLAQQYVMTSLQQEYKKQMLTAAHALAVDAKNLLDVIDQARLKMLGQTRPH
# Concanavalin-A (Canavalia ensiformis), sequence (P02866 whole entry, looked up): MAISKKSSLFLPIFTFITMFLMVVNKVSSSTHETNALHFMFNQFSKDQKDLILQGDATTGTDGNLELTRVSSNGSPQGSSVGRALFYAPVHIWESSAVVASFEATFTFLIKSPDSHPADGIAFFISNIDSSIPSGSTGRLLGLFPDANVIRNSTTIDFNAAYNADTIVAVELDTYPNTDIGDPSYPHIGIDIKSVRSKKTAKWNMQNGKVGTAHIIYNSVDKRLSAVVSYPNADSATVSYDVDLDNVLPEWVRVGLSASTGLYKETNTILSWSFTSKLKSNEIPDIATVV
# Fibroblast growth factor 2 (Homo sapiens), sequence (P09038 whole entry, looked up): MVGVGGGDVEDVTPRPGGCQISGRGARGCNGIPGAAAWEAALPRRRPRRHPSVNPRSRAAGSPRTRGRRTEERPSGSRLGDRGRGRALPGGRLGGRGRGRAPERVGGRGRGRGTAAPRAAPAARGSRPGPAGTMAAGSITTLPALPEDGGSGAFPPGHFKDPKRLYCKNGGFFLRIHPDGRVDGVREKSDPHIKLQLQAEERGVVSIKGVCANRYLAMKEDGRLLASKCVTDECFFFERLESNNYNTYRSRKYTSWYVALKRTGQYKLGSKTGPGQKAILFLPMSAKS
SMILES,composite z-score (Albumin (Bos taurus)),composite Z-score [1],composite z-score [2],composite z-score [3],composite z-score [4],composite z-score [5],composite z-score [6],composite z-score (Sam68 (KHDRBS1)),composite z-score [7],composite z-score [8],composite z-score [9],composite z-score [10],composite z-score [11],composite z-score [12],composite z-score [13],composite z-score [14],z-score [15],composite z-score (Lefty1),composite z-score [16],z-score [17]
CC(C)[C@@H](C(=O)O)n1cc(-c2ccccc2)nn1,0.739,0.0388 (inactive),-0.0225,-0.0454,0.39,0.575,0.547,1.06,-0.145,1.12,0.808,1.14,0.866,0.924,0.098,0.112,-0.138,-0.0617,1.15,0.131 (inactive)
COC(=O)[C@@H]1N=C(c2ccc(OCCCO)cc2)O[C@@H]1c1ccccc1CN=[N+]=[N-],0.273,0.443 (inactive),0.181,-0.0162,0.552,1.18,-0.0169,0.513,-0.689,0.116,-0.125,0.943,0.841,0.38,0.233,-0.633,0.22,-0.119,0.939,-0.0813 (inactive)
CCCC[C@H]1OB(O)C[C@H]2C1=C(C)C[C@H]1C(=O)C=CC(=O)[C@H]12,-0.324,-0.0764 (inactive),0.0159,-0.106,0.011,0.423,0.121,1.04,0.821,0.544,0.306,0.615,-0.244,0.483,0.828,0.642,-0.353,1.16,-0.0126,-2.94 (inactive)
NCCCC[C@@H]1NC(=O)[C@H]2C[C@@H](C(=O)NCc3ccc(F)cc3)[C@@H](c3cccc(OCCO)c3)N2C1=O,-0.364,0.125 (inactive),0.156,-0.0995,0.549,1.46,0.251,1.3,1.47,0.701,2.48,1.23,0.0858,0.763,1.32,1.62,-1.7,1.56,0.231,-0.434 (inactive)
[N-]=[N+]=NCc1ccccc1[C@H]1OC(c2ccc(OCCCO)cc2)=N[C@@]1(Cc1ccccc1)C(=O)N1CCOCC1,0.912,0.475 (inactive),0.754,0.294,0.55,2.97,0.204,1.3,-0.0573,1.14,1.44,1.26,0.46,0.992,0.25,1.48,0.343,-0.155,0.723,-0.372 (inactive)
CC(C)(C)OC(=O)CC[C@]1(C(=O)N2CCOCC2)N=C(c2ccc(OCCCO)cc2)O[C@H]1c1ccccc1CN=[N+]=[N-],0.508,0.341 (inactive),0.116,-0.0219,0.745,3.11,0.519,1.31,-0.227,0.977,0.442,1.29,0.527,0.979,1.42,1.39,-0.423,0.23,1.19,-1.15 (inactive)
CN(C)CCCCNC(=O)[C@H]1C[C@H]2C(=O)N[C@@H](Cc3ccccc3)C(=O)N2[C@H]1c1cccc(OCCO)c1,-0.598,-0.162 (inactive),-0.199,-0.117,0.627,-0.185,-0.507,-1.16,0.739,0.696,0.807,-0.562,-0.0598,-0.205,1.21,0.694,-0.0938,0.365,-0.0282,0.801 (inactive)
COc1ccc([Si](C)(C)[C@@H]2[C@@H](CCO)O[C@]3(C(=O)N(Cc4ccccc4)c4ccc(N5C(=O)c6ccccc6Oc6ccccc65)cc43)[C@H]2C)cc1,0.208,0.304 (inactive),-0.192,-0.155,-0.0035,0.981,-0.0345,-0.809,-1.36,0.718,0.176,0.106,0.0875,-0.0507,0.0192,-0.539,-0.0766,0.172,0.204,0.762 (inactive)
CC(C)C(=C=CC[C@@H](O)c1ccc(OCCO)cc1)CCO,0.261,-0.488 (inactive),-0.0259,-0.14,0.601,0.583,-0.178,0.275,0.184,0.224,-0.171,-0.744,-0.397,0.114,1.26,1.25,0.451,0.607,-0.154,-0.426 (inactive)
CN(C)CCCC[C@@H]1NC(=O)[C@H]2C[C@@H](C(=O)NCc3ccc(F)cc3)[C@@H](c3ccc(O)cc3)N2C1=O,-0.734,1.79 (inactive),-0.136,-0.0423,0.757,2.25,0.0507,1.16,1.13,1.15,2.75,0.0526,-0.193,0.563,1.41,1.93,0.742,1.64,0.419,-1.23 (inactive)
COCCOC(=O)N1C(=O)[C@@]2(c3cc(C#CCC(C(=O)OC)C(=O)OC)ccc31)[C@H](c1ccc(OCCO)cc1)N1[C@H](c3ccccc3)[C@H](c3ccccc3)OC(=O)[C@H]1[C@@H]2C(=O)N1CCCCCCC1,0.256,2.32 (inactive),1.77,0.597,0.604,3.41,0.986,1.3,1.3,1.1,1,1.21,0.899,0.686,1.5,0.614,-0.83,0.958,1.37,-1.62 (inactive)
